Rows were chosen to be rich in hits. Some 2.4% of all compounds tested hit in one or more screens of this group.
HepG2 tox: kills HepG2 cells in TGF-b inhibitor counter-screen. Potency, µM (highest dose often 46.1 µM), inactives show at the highest dose activity change, negative = cytotoxicity, usual class: cytotoxic. 410,000 compounds, 0.76% hits. HepG2 CAGA-GFP viability, ATP luminescence, 18 h
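CellTiter-Glo luminescence gave cytotoxicity after 18 hours at 37 degrees C. The cells were HepG2 CAGA-GFP in 1% FBS DMEM, stimulated with 500 pg/mL TGF-beta after compound addition. %Activity was normalised to no-cell wells (complete cell-killing) and DMSO (no toxicity), and curves were fitted and classified.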
ATXN2 expr inh: reduces ATXN2 reporter expression in HEK-293 cells; HEK-293 ATXN2-luciferase reporter, luminescence, 24 h; Potency, µM (top dose mostly 57 µM), inactives show top-dose activity change, negative = inhibition, usual class: inhibitors; 360,000 compounds, 0.72% hits; further: on the % scale 0 is the no-effect control and ±100 the full control effect; nearly all actives have a fitted effect of over 55% in size
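ATXN2-luciferase reporter cells (luciferase flanked by upstream and downstream ATXN2 gene portions) were treated 24 h at 37 °C with compounds at up to 57 uM. SteadyGlo luminescence gave expression; GF-AFC fluorescence gave viability.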
S2 tox: viability counter-screen for ATXN expression inhibitors; S2 cells (HEK-293 line with an ATXN2-luciferase reporter) viability, CellTiter-Fluor protease fluorescence, 24 h; Potency, µM (titrated, usually from 56.7 µM), actives largely listed as cytotoxic; 400,000 compounds, 0.49% hits; further: nearly all actives have a fitted effect of over 40% in size
TGFb inhibitor: TGF-b pathway inhibition; HepG2 CAGA-GFP TGF-b/SMAD3 reporter, GFP fluorescence, 18 h; TGF-beta stimulated, 500 pg/mL final; Potency, µM (titrated, usually from 46.1 µM), inactives show top-dose activity, negative = inhibition, hits mostly inhibitors; 410,000 compounds, 1.2% hits; AID 588855; further: on the % scale 0 is the no-effect control and ±100 the full control effect; nearly all actives have a fitted effect of over 65% in size
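Using HEPG2 CAGA-GFP reporter cells at 1000 cells/well, we pinned test compounds, stimulated with recombinant TGF-beta (500 pg/mL final) and measured total well GFP after 18 h.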
Anesthetic bind: candidate novel general anesthetic via apoferritin binding | P02791 | apoferritin/1-aminoanthracene competitive binding, fluorescence | Potency, µM (top dose mostly 77.5 µM), without a hit: at the top dose activity change, negative = displacement, usual class: inhibitors | 350,000 compounds, 0.074% hits | AID 485281; further: on the % scale 0 is the no-effect control and ±100 the full control effect; nearly all actives have a fitted effect of over 20% in size
Target sequence (P02791 2-175 limits assumed): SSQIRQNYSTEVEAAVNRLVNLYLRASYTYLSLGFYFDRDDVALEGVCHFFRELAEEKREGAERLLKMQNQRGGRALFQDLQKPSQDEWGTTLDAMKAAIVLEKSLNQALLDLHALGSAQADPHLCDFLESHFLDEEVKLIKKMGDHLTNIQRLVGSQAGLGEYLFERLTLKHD
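Horse-spleen apoferritin (10 uM) in 50% saturated 1-aminoanthracene in PBS was incubated 10 min at room temperature with compound. Fluorescence (ex 380, em 535 nm) was normalized to free and bound 1-AMA, with concentration-response fitted by a four-parameter Hill equation.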
* hit, by the source's call; i = inactive; ? = inconclusive; / = not tested or not shown; ! = a repeat was not active; [ ] = remark or other dose. The call rests on the fitted dose curve; in most records, active means well fitted curve in the direction sought with a large enough effect; inconclusive means small, poorly fitted or top-dose-only effect, or another doubt; inactive means no such curve, though single readings can be large; an effect the other way counts as inactive or inconclusive. Potency means the concentration at half of the fitted maximal effect.

SMILES	HepG2 tox	ATXN2 expr inh	S2 tox	TGFb inhibitor	Anesthetic bind
CCN1CCC(N(Cc2ccc3c(c2)OCO3)C(=O)Nc2cccc(C)c2C)CC1	-8.1%	-7.9%	i	2.3%	-4.3%
CC(C)(C)NC(=O)NC(=O)C[n+]1ccc(Cc2ccc([N+](=O)[O-])cc2)cc1	3.16µM*	-27.1%	i	-2.1%	-8.6%
COc1ccc(CNc2cccc3[nH]c(C(F)(F)F)nc23)cc1	-25.5%	-25.7%	i	?	-13.0%
Cc1ccc(C(=O)CC2(O)C(=O)N(CCc3ccccc3)c3ccc(Cl)cc32)cc1 (stereo not drawn)	11.2µM*	?	?	17.8µM*	-16.2%
COC1CCC(N(C(=O)C2CCC(C)CC2)c2cc(C3=CCCCC3)sc2C(=O)O)CC1 (stereo not drawn)	/	-0.9%	/	/	/
O=C(NNC(=O)c1ccc(Oc2cc(Cl)cc(Cl)c2)o1)c1ccccc1	-84.1%	/	?	20µM*	?
O=C(/C=C/c1ccccc1)CC(O)(c1ccccc1)C(F)(F)C(F)F (stereo not drawn)	-84.2%	?	?	12.6µM*	?
CN[C@@H](C)[C@H]1[C@H](O)C[C@@]2(C)[C@@H]3CC[C@H]4C(C)(C)[C@@H](NC)CC[C@@]45C[C@@]35CC[C@]12C	/	-1.4%	/	/	/
COc1cc(/C=C2\SC(=O)N(CC(=O)Nc3cccc(C)c3)C2=O)cc([N+](=O)[O-])c1O	-11.7%	-31.9%	?	-2.6%	-4.1%
O=C(NC1=NCCS1)C1COc2ccccc2O1 (stereo not drawn)	-23.2%	2.51µM*	i	2.9%	-23.4%
CC(=O)c1ccc(NC(=O)c2sc(-n3nc(C)c(Cc4ccc5c(c4)OCO5)c3C)nc2C)cc1	-0.9%	/	/	?	-4.1%
Cc1[nH]c2ccccc2c1/C=N/NC(=S)NCc1ccccc1	-52.2%	/	?	12.6µM*	-0.3%
Cc1cc(C(=O)N2CCN(c3ccccc3)CC2)c2c(C)nn(-c3cccc(F)c3)c2n1	1.2%	11.5%	i	13.6%	?
CCOc1c(OC(C)=O)ccc(/C=C/c2ccc3cccc(OC(C)=O)c3n2)c1[N+](=O)[O-]	-74.0%	-1.1%	?	12.6µM*	?
Cc1ccc(-c2nc(-c3ccccn3)no2)cc1Cl	11.2µM*	10µM*	i	-2.3%	?
CC(=O)Nc1ccc(S(=O)(=O)NNc2ccc([N+](=O)[O-])cc2)cc1	-3.0%	/	?	0.0%	?
COc1cccc(CNC(=O)N2CCC(CN3CCC(C)CC3)CC2)c1	-22.6%	-6.9%	?	-14.8%	-3.0%
Cc1ccc(CS(=O)(=O)c2ncc(Cl)c(C(=O)Nc3nnc(C(C)C)s3)n2)cc1	11.2µM*!	?	?	12.6µM*	-12.5%
COc1ccc(-n2cc(C(=O)c3cc(Cl)ccc3O)cc(C#N)c2=O)cc1	-9.8%	-20.6%	/	0.0%	-17.8%
COc1ccc(Nc2ncc(C(=O)Nc3ccc(F)cc3F)c3ccccc23)cc1	-35.3%	-19.7%	?	12.6µM*	245.0%
COc1ccc(-c2nc3ncccc3n2O)cc1	14.1µM*	26.4%	i	-4.2%	-0.2%
O=C(c1cc(C2CC2)nc2ccccc12)N1N=C(C(F)F)CC1(O)C(F)F (stereo not drawn)	-22.9%	-9.7%	i	-28.2%	?
Cc1ccc(C(=O)c2sc(Nc3ccc(F)cc3)nc2N)c(C)c1	-74.9%	?	i	12.6µM*	-15.0%
O=C(c1ccccc1)c1nn(-c2ccc(Cl)cc2)c(=O)cc1C(F)(F)F	-6.3%	11.2µM*	?	?	?
O=C1NC(c2ccccc2Cl)Nc2ccccc21 (stereo not drawn)	-36.4%	-14.7%	i	3.1%	61.1%
SMILES	HepG2 tox	ATXN2 expr inh	S2 tox	TGFb inhibitor	Anesthetic bind
CCN(CC)S(=O)(=O)c1cc(NC(=O)C2CCN(c3ncnc4sc(C)c(C)c34)CC2)ccc1Cl	-17.0%	11.2µM*	?	?	/
O=C(Nc1ccccc1)c1ccccc1NS(=O)(=O)c1ccc(Cl)s1	-30.8%	?	?	12.6µM*	-1.8%
COc1ccc2c(c1)[nH]c1c(=O)n(/N=C/C3C(C)C=C(C)CC3C)c(=O)[nH]c12 (stereo not drawn)	-27.6%	?	i	-23.4%	1.5%
ON=C1c2ccccc2-c2ccc(Br)cc21	-10.6%	2.3%	i	-19.7%	/
COc1ccc2nc(-c3ccc(N(C)C)cc3)sc2c1	/	/	/	/	38.2%
O=C(C[C@H]1C/C=C\C[C@H](NC(=O)OCC2c3ccccc3-c3ccccc32)C(=O)OC[C@H](Cc2ccccc2)NC1=O)N[C@H](CO)Cc1ccccc1	12.6µM*	?	?	?	/
O=C1CCCC(O)=C1C(C#Cc1ccccc1)C1=C(O)CCCC1=O	15.8µM*	?	?	?	-13.6%
CCc1nnc(NC(=O)c2nc(S(=O)(=O)Cc3cccc(C)c3)ncc2Cl)s1	22.4µM*	?	?	11.2µM*	3.7%
Cc1cccc(NS(=O)(=O)c2ccc(NC(=O)CN(c3cc([N+](=O)[O-])ccc3C)S(C)(=O)=O)cc2)c1	-2.3%	?	?	15.8µM*	-13.8%
COc1ccc(-c2ccc(C(=O)NCc3ccc(N4CCN(C)CC4)cc3)c3occc23)c(C)c1	11.2µM*	?	25.1µM*	?	/
CC1=NN(c2nc3ccccc3[nH]2)C(=O)C1Cc1ccccc1 (stereo not drawn)	14.9%	10µM*	?	?	-11.2%
O=C(Nc1ccc(S(=O)(=O)N2CCOCC2)cc1)c1cccs1	0.8%	1.0%	i	-4.0%	-7.4%
COc1ccc(-c2ccc(CCC(=O)O)n2CC(=O)Nc2cccc(OC)c2)cc1	0.1%	2.1%	i	19.3%	-5.4%
CC(C)=CCC/C(C)=C/C=C/C1=CC2(C)CC1(C)C(/C=C(\C)CCC=C(C)C)CC2=O (stereo not drawn)	/	/	/	/	-2.0%[15.3 µM]
COc1ccc(Cn2ccc3nc(C)c(C(=O)N4CCN(c5ccccc5)CC4)cc3c2=O)cc1	-2.6%	8.6%	i	-5.2%	-2.3%
COc1ccc(-c2cn[nH]c2-c2ccc(OCc3ccccc3F)cc2O)cc1OC	-87.9%	?	?	15.8µM*	-20.2%
CN(C)CCCNC(=O)/C(=C\c1ccc(-c2ccc(Br)cc2)o1)NC(=O)c1ccccc1	11.2µM*	?	i	?	5.8%
O=C(N/N=C/c1ccccc1O)c1ccc2c(c1)OCO2	-13.2%	?	i	-25.6%	4.4%
COc1cc(C)ccc1OCCOCCN(C)Cc1ccccc1	20µM*	-13.3%	i	0.0%	-6.2%
C[C@@H]1CN([C@H](C)CO)C(=O)c2cccc(NC(=O)NC3CCCCC3)c2O[C@@H]1CN(C)C(=O)Nc1ccc(C(F)(F)F)cc1	17.8µM*	?	22.4µM*	?	/
COc1cc(N(C)C)c(OC)cc1/C=C1\Cc2ccccc2C1=O	-8.5%	/	/	32.7%	/

Screens deposited in PubChem by National Center for Advancing Translational Sciences (NCATS).
